Measurements from PubChem BioAssay.
Activity calls are given as the source filed them.

Columns and labels:
[1] = system: Plasmodium falciparum Sir2 (PF13_0152, Sir2A); assay: Plasmodium falciparum Sir2A binding compounds – biochemical, small-molecule microarray, 635 nm fluorescence, primary screen (AID 1098); settings: fluorescence 635 nm, higher = more signal;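 note: score merges spot fluorescence intensity with its signal-to-noise ratio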
[2] = probe aDKK1 binding to arrayed compounds – biochemical, biotinylated probe, 635/667 nm fluorescence, primary screen (AID 1099); settings: small-molecule microarray, higher = more signal;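 note: score merges 667nm spot fluorescence with signal to noise across triplicate slides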
[3] = probe aCHRDL2 binding to arrayed compounds – biochemical, biotinylated probe, 635/667 nm fluorescence, primary screen (AID 1100); settings: small-molecule microarray, higher = more signal
[4] = change in splice reporter luminescence, either direction, cell-based, HEK293, spliceosome inhibition project, primary screen (AID 1101); settings: HEK293 splicing luciferase reporter, 24 h, higher = more signal, called active from +8 up or from −8 down;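 note: HEK293 cells carrying a splicing-competent luciferase reporter gene; test concentration not given here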
[5] = molecular target: Fibroblast growth factor 10 (Homo sapiens) (UniProt O15520); assay: compounds binding fibroblast growth factor 10 – biochemical, small-molecule microarray, 635 nm fluorescence, primary screen (AID 1102); settings: FGF10 binding, fluorescence 635 nm, higher = more signal
[6] = system: glycogen synthase kinase-3 (GSK3A per assay name; protocol says GSK3B); assay: compounds binding glycogen synthase kinase-3 – biochemical, small-molecule microarray, 635 nm fluorescence, GSK3A, primary screen (AID 1103); settings: fluorescence 635 nm, higher = more signal; note: the record names both GSK3A and GSK3B
[7] = molecular target: Epidermal growth factor receptor (Homo sapiens) (UniProt P00533); assay: compounds binding epidermal growth factor receptor – biochemical, small-molecule microarray, 635 nm fluorescence, primary screen (AID 1104); settings: EGFR binding, higher = more signal;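 note: score merges 667 nm emission intensity with spot signal to noise over triplicate slides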
[8] = molecular target: Follistatin-related protein 3 (Homo sapiens) (UniProt O95633); assay: compounds binding follistatin-related protein 3 – biochemical, small-molecule microarray, 635 nm fluorescence, primary screen (AID 1105); settings: FSTL3 binding, higher = more signal;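 note: score merges emission near 667 nm and signal to noise per printed spot across three slides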
[9] = molecular target: Dickkopf-related protein 1 (Homo sapiens) (UniProt O94907); assay: small molecules binding DKK1 protein – biochemical, small-molecule microarray, 635 nm fluorescence scan, primary screen (AID 1106); settings: higher = more signal;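 note: score merges emission near 667 nm with signal to noise over three replicate slides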
[10] = system: Inhibin beta A chain (activin A); assay: small molecules binding activin A – biochemical, small-molecule microarray, 635 nm fluorescence scan, primary screen (AID 1107); settings: INHBA, higher = more signal;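 note: mouse activin A protein probed at 4.33 µg/mL on printed slides; score merges bound-protein fluorescence near 667 nm with spot signal-to-noise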
[11] = system: Human papillomavirus type 1a protein E7 (residues 44-93); assay: small molecules binding HPV E7 44-93 – biochemical, small-molecule microarray, residues 44-93, 635 nm fluorescence, primary screen (AID 1108); settings: fluorescence 635 nm, higher = more signal;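 note: E7 fragment applied at 1 µg/mL in TBST for 1 h at 4 C; score combines spot fluorescence with its signal to noise ratio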
[12] = hepatitis C replication reporter changes, two-sided – Huh7 cells, luciferase reporter, HCV replication inhibitor project, primary screen (AID 1109); settings: Huh7 HCV replicon luciferase reporter, 48 h; higher = more signal;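 note: huh7 hepatoma cells harbouring a luciferase neomycin HCV replicon reporter; luciferase luminescence as measure of HCV replicon replication; test concentration not given here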
[13] = molecular target: Left-right determination factor 2 (Homo sapiens) (UniProt O00292); assay: small molecules binding LEFTY2 protein – biochemical, small-molecule microarray, 635 nm fluorescence scan, primary screen (AID 1110); settings: higher = more signal
[14] = molecular target: Calmodulin-1 (Homo sapiens) (UniProt P0DP23); assay: small molecules binding calmodulin-1 with EGTA – biochemical, small-molecule microarray, Cy5-labelled CALM1, profiling panel (AID 1111); settings: Cy5-CALM1 binding fluorescence, higher = more signal;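 note: labelled calmodulin applied in Tris saline Tween buffer holding calcium plus EGTA and DTT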
[15] = molecular target: Calmodulin-1 (Homo sapiens) (UniProt P0DP23); assay: small molecules binding Ca-loaded calmodulin-1 – biochemical, small-molecule microarray, Cy5-labelled CALM1, plus calcium, artefact control for SMM control-protein annotation, profiling panel (AID 1112); settings: Cy5-CALM1 binding fluorescence, higher = more signal;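 note: score merges spot fluorescence with signal to noise from triplicate slides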
[16] = probe aWnt5a binding to arrayed compounds – biochemical, biotinylated probe, 635/667 nm fluorescence, primary screen (AID 1113); settings: small-molecule microarray, higher = more signal;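 note: score merges 667 nm fluorescence intensity with signal-to-noise per printed feature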
[17] = probe aShh binding to arrayed compounds – biochemical, biotinylated probe, 635/667 nm fluorescence, primary screen (AID 1114); settings: small-molecule microarray, higher = more signal;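 note: probe is biotin-labelled aShh protein from a stem cell growth factor screen; measures binding of labelled protein to compounds printed on the slide; score merges feature fluorescence at 667 nm with signal-to-noise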
[18] = probe aNog binding to arrayed compounds – biochemical, biotinylated probe, 635/667 nm fluorescence, primary screen (AID 1115); settings: small-molecule microarray, higher = more signal;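 note: probe is biotinylated aNog protein used at 0.15 µg/mL for 1 h at 4 C; z-score combines 667 nm fluorescence of each spot with its signal to noise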
[19] = molecular target: Torsin-1A-interacting protein 1 (Homo sapiens) (UniProt Q5JTV8); assay: compound microarray binding of lysate hLAP1 – cell lysate, small-molecule microarray, COS7 lysate, 635/667 nm fluorescence, primary screen (AID 1116); settings: 635 nm fluorescence, higher = more signal
[20] = molecular target: Alpha-bungarotoxin (Bungarus multicinctus) (UniProt P60615); assay: compounds binding labelled alpha-BTX control protein – biochemical, small-molecule microarray, Alexa647 label, 635/667 nm fluorescence, artefact control for SMM control protein annotation, profiling panel (AID 1117); settings: alpha-BTX-A647 binding fluorescence, higher = more signal
Alpha-bungarotoxin (Bungarus multicinctus), sequence (P60615 whole entry, looked up): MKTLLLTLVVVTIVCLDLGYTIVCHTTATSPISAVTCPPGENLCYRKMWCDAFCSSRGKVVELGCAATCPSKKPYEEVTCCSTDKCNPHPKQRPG

Torsin-1A-interacting protein 1 (Homo sapiens), sequence (Q5JTV8 whole entry, looked up): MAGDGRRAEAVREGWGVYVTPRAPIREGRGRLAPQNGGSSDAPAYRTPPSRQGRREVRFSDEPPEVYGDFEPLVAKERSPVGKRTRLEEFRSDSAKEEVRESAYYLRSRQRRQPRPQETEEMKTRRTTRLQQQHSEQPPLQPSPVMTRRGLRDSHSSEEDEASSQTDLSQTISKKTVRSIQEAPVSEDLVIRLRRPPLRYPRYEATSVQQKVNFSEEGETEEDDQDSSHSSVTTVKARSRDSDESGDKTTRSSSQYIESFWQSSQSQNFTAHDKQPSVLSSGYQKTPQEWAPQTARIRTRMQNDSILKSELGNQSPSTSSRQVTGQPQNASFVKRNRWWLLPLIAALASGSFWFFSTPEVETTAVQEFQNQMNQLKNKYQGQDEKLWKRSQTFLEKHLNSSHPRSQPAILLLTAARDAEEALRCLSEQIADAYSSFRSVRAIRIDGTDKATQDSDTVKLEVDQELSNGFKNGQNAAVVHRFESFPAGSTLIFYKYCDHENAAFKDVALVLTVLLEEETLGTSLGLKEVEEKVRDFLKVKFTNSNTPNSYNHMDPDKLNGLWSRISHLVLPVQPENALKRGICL
Dickkopf-related protein 1 (Homo sapiens), sequence (O94907 whole entry, looked up): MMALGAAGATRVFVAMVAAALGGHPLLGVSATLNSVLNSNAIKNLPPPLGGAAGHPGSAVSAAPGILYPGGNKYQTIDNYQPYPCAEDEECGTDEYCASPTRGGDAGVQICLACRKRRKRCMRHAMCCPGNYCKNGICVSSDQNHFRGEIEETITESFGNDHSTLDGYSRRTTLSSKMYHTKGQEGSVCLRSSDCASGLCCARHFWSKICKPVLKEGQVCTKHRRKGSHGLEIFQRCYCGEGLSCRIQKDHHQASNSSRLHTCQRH
Fibroblast growth factor 10 (Homo sapiens), sequence (O15520 whole entry, looked up): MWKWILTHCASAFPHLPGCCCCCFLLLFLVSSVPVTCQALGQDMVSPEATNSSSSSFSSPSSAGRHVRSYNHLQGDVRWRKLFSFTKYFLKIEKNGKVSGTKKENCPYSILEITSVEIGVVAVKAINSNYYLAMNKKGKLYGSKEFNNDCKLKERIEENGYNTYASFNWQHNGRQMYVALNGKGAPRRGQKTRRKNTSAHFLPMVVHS
Left-right determination factor 2 (Homo sapiens), sequence (O00292 whole entry, looked up): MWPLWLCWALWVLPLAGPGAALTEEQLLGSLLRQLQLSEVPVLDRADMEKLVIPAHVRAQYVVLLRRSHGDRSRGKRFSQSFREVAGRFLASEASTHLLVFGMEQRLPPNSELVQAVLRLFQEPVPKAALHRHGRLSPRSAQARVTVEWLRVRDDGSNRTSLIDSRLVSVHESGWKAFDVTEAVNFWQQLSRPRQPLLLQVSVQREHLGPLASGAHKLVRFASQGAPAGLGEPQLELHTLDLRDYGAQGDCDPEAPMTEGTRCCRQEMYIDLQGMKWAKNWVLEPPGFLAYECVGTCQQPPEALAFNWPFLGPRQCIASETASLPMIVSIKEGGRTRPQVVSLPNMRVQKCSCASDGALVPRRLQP
Follistatin-related protein 3 (Homo sapiens), sequence (O95633 whole entry, looked up): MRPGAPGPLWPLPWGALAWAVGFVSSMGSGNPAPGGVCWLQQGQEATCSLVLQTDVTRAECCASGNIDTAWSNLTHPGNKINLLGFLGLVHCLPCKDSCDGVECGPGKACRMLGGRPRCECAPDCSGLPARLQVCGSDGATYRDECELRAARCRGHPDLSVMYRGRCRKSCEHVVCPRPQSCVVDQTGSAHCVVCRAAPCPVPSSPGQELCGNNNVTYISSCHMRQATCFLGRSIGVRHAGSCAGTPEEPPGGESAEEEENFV
Epidermal growth factor receptor (Homo sapiens), sequence (P00533 whole entry, looked up): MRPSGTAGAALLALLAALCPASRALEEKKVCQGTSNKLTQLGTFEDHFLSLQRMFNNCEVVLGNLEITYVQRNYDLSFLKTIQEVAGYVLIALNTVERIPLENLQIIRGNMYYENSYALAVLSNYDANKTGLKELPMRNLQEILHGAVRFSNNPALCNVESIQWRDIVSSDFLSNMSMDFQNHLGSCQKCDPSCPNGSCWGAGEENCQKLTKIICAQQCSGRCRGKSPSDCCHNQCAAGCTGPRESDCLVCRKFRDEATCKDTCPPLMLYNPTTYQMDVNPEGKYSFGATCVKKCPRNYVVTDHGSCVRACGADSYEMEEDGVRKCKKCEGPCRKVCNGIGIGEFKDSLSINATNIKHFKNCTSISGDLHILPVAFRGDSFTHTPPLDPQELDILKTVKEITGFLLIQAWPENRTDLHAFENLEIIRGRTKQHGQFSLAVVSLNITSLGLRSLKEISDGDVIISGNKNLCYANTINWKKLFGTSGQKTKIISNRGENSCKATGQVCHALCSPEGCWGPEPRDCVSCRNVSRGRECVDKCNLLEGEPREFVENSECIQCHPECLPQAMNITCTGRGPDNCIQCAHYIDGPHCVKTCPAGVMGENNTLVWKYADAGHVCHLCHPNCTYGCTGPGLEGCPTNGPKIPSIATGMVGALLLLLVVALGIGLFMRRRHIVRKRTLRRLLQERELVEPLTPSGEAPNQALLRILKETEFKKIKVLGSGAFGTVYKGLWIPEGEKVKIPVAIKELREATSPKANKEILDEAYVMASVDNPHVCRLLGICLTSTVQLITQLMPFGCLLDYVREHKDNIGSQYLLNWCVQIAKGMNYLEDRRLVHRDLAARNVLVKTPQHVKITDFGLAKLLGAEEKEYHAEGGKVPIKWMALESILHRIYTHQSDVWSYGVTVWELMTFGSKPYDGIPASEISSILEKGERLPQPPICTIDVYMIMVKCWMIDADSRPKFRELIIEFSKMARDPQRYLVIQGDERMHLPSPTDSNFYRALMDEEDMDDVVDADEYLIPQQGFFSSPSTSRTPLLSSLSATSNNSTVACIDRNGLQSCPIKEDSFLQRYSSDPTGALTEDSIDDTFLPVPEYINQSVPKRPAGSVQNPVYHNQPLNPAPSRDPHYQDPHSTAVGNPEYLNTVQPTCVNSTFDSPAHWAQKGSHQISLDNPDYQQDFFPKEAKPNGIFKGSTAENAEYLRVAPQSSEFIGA

| SMILES | composite z-score [1] | composite z-score [2] | composite z-score [3] | z-score [4] | composite z-score [5] | composite z-score [6] | composite z-score [7] | composite z-score [8] | composite z-score [9] | composite z-score [10] | composite z-score [11] | z-score [12] | composite z-score [13] | composite z-score [14] | composite z-score [15] | composite z-score [16] | composite z-score [17] | composite z-score [18] | composite z-score [19] | composite z-score [20] |
| --- | --- | --- | --- | --- | --- | --- | --- | --- | --- | --- | --- | --- | --- | --- | --- | --- | --- | --- | --- | --- |
| CCOC(=O)[C@H]1C/C=C/C[C@H](C(=O)OCC)C(=O)O[C@H]2[C@@H](OC)O[C@H](CO)[C@@H](OC(=O)Nc3ccc(C#N)cc3)[C@@H]2OC1=O | 0.859 | -0.114 | 0.0682 | -2.6 (inactive) | 0.322 | -0.0841 | -0.226 | 0.413 | -0.255 | 0.189 | -0.324 | -3.6 | -0.0147 | 0.917 | 0.148 | -0.124 | 0.0062 | -0.113 | 1.63 | -0.253 |
| [N-]=[N+]=Nc1ccccc1C[C@@]1(C(=O)NCCN2CCOCC2)N=C(c2ccc(OCCCO)cc2)O[C@@H]1c1ccccc1 | 1.57 | 0.532 | 0.915 | -0.724 (inactive) | 1.35 | 1.29 | 0.245 | 1.21 | 0.461 | 0.847 | 1.47 | -1.32 | 0.248 | 0.797 | -0.3 | -0.0303 | 0.315 | -0.462 | 0.819 | 0.597 |
| O=C1C2C=CC(C(O)C(c3ccccc3)c3ccccc3)N(n3cnnc3)C2C(=O)N1Cc1ccccc1 (stereo not given) | 0.55 | -0.0184 | 0.571 | 0.00252 (inactive) | 1.25 | 1.07 | -1.18 | 0.439 | 1.24 | 0.581 | 1.24 | -0.832 | -0.164 | 0.836 | -0.34 | 0.07 | 0.184 | 0.976 | 1.57 | 0.652 |
| COCCOC(=O)N1C(=O)[C@@]2(c3cc(C#CC4=CCCCC4)ccc31)[C@H](C(=O)Nc1nc3ccccc3s1)[C@H]1C(=O)O[C@H](c3ccccc3)[C@H](c3ccccc3)N1[C@@H]2c1ccccc1OCCO | 0.966 | 0.756 | 0.4 | -0.823 (inactive) | 1.33 | 1.29 | 0.765 | 1.41 | 0.785 | 1.3 | 1.42 | -1.66 | 0.938 | 0.738 | 0.417 | 0.332 | 0.126 | 1.21 | 0.512 | 0.858 |
| CC(C)(C)OC(=O)CC[C@@]12N=C(c3ccc(OCCCO)cc3)O[C@@H]1c1ccccc1N(CCS(=O)(=O)c1ccccc1)C2=O | 0.691 | 0.512 | 1.03 | -1.14 (inactive) | -0.122 | 0.323 | 0.348 | 1.12 | 0.681 | 1.05 | 1.08 | -0.831 | 0.374 | 0.887 | 0.105 | -0.0203 | -0.0035 | -0.335 | 0.642 | 1.35 |
| COc1cc2c(cc1OC)CN(C(=O)[C@@H]1[C@H]3C(=O)O[C@H](c4ccccc4)[C@H](c4ccccc4)N3[C@H](c3ccc(O)cc3)[C@@]13C(=O)Nc1ccc(C#CC4(O)CCCCCC4)cc13)CC2 | 1.41 | -0.767 | -0.692 | 0.263 (inactive) | 1.28 | 1.29 | 0.458 | 0.498 | 0.474 | -0.439 | 1.21 | -1.1 | 1.39 | 0.965 | -0.0394 | -0.195 | -0.0005 | 2.1 | 0.344 | 1.66 |
| Cc1ccc(S[C@]2(C(=O)NC3CC3)CC(=O)N(C3Cc4ccccc4C3)[C@@H]2c2ccc(CO)cc2)cc1 | 1.65 | 0.245 | 0.806 | -0.983 (inactive) | -0.451 | -0.15 | -0.876 | -0.809 | -1.02 | -0.139 | 1.27 | -1.08 | -1.7 | -0.0137 | 0.0662 | -0.258 | -0.154 | 0.354 | 0.439 | -0.441 |
| O=C1[C@H]2C=C(Br)[C@H](C[C@@H]2OCCCCO)[C@@]12CO2 | 1.02 | -0.257 | -0.504 | -0.238 (inactive) | 0.177 | 0.0613 | 0.224 | -0.0883 | 0.438 | 0.646 | -0.875 | -1.98 | 0.307 | -0.442 | -1.04 | -0.0944 | 0.149 | 0.101 | -0.272 | -0.032 |
| O=C(O)[C@@]1(CCS(=O)(=O)c2ccccc2)COC(c2ccc(OCCCO)cc2)=N1 | 0.6 | 0.458 | 1.05 | 0.733 (inactive) | 0.0185 | -0.62 | -0.939 | -0.928 | -1.17 | 1.19 | 0.182 | -0.615 | -0.691 | -0.0602 | 0.24 | -0.129 | 0.0062 | -0.463 | 2.98 | 0.451 |
| COC(=O)[C@@]1(Cc2ccc(F)cc2)[C@H]2c3cc(C(=O)N(C)C)n(Cc4nc5ccccc5[nH]4)c3C[C@H]2CN1C(=O)c1ccccc1 | 1.62 | 0.69 | 0.969 | -1.62 (inactive) | 0.63 | -0.136 | 0.314 | 0.296 | -0.419 | 0.538 | 1.32 | -0.494 | -0.423 | 1.42 | 0.114 | 0.178 | 0.603 | 0.485 | 0.778 | 0.324 |
| O=C1NC(=O)C2C1C=CC(C(O)Cc1ccccc1)N2Nc1ccc(Cl)cc1Cl (stereo not given) | 1.2 | 0.931 | 1.09 | 1.8 (inactive) | 0.175 | -0.0984 | -0.854 | 0.236 | -1.18 | 1.07 | -1.97 | 0.458 | -1.29 | 1.73 | 0.634 | -0.0825 | 0.171 | 0.155 | 0.588 | 1.57 |
